Measurements taken from PubChem BioAssay AID743482 (Broad Institute, 2014).
Active and inactive are the calls of the source.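 The calls were made as follows: active = falling viability signal whose fitted half-maximal concentration is at most twice the highest tested dose; inconclusive = flat fit with a moderate drop, or a poor curve fit; inactive = the rest.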

Assay: cytotoxicity in HepG2 cells, dose response, cytotoxicity control, cell-based, CellTiter-Glo luminescence, dry powder (AID 743482)
Details: HepG2 viability, ATP luminescence, 72 h; series mostly up to 26 µM

Row | Compound | outcome
1 | C[C@H](CO)N1C[C@H](C)[C@H](CN(C)C(=O)Nc2cccc3ccccc23)OCCCC[C@H](C)Oc2ccc(NC(=O)c3ccccc3)cc2C1=O | inactive
2 | C[C@H](CO)N1C[C@H](C)[C@H](CN(C)C(=O)Nc2ccccc2F)OCCCC[C@H](C)Oc2ccc(NC(=O)C3CCCCC3)cc2C1=O | inactive
3 | COc1ccc(NC(=O)N(C)C[C@@H]2OCCCC[C@H](C)Oc3ccc(NC(=O)C4CCCCC4)cc3C(=O)N([C@H](C)CO)C[C@@H]2C)cc1 | inactive
4 | C[C@@H]1CCCCO[C@@H](CN(C)C(=O)Nc2cccc3ccccc23)[C@@H](C)CN([C@@H](C)CO)C(=O)c2cc(NC(=O)C3CCCCC3)ccc2O1 | inactive
5 | C[C@H](CO)N1C[C@H](C)[C@H](CN(C)C(=O)Nc2ccc(F)cc2)OCCCC[C@H](C)Oc2ccc(NC(=O)C3CCC3)cc2C1=O | inactive
6 | COc1ccc(S(=O)(=O)N(C)C[C@@H]2OCCCC[C@H](C)Oc3ccc(NS(=O)(=O)c4ccc(F)cc4)cc3C(=O)N([C@@H](C)CO)C[C@@H]2C)cc1 | inactive
7 | C[C@H]1CCCCO[C@@H](CN(C)C(=O)Nc2ccc(C(F)(F)F)cc2)[C@@H](C)CN([C@@H](C)CO)C(=O)c2cc(NC(=O)CCC(F)(F)F)ccc2O1 | inactive
8 | C[C@H]1CCCCO[C@@H](CN(C)C(=O)Nc2cccc3ccccc23)[C@@H](C)CN([C@@H](C)CO)C(=O)c2cc(NC(=O)C3CCCCC3)ccc2O1 | inactive
9 | C[C@@H]1CN([C@H](C)CO)C(=O)c2cc(NC(=O)C3CCCCC3)ccc2O[C@@H](C)CCCCO[C@H]1CN(C)C(=O)Nc1cccc2ccccc12 | inactive
10 | C[C@H](CO)N1C[C@H](C)[C@H](CN(C)C(=O)Nc2ccc(C(F)(F)F)cc2)OCCCC[C@H](C)Oc2ccc(NC(=O)CCC(F)(F)F)cc2C1=O | inactive
11 | COc1ccc(NC(=O)N(C)C[C@@H]2OCCCC[C@H](C)Oc3ccc(NC(=O)NC4CCCCC4)cc3C(=O)N([C@H](C)CO)C[C@@H]2C)cc1 | inactive
12 | C[C@H](CO)N1C[C@H](C)[C@H](CN(C)C(=O)Nc2ccccc2)OCCCC[C@H](C)Oc2ccc(NC(=O)Nc3ccccc3)cc2C1=O | inactive
13 | C[C@@H]1CCCCO[C@H](CN(C)C(=O)Nc2cccc3ccccc23)[C@@H](C)CN([C@@H](C)CO)C(=O)c2cc(NC(=O)C3CCCCC3)ccc2O1 | inactive
14 | C[C@H](CO)N1C[C@H](C)[C@H](CN(C)C(=O)Nc2ccc(Cl)cc2)OCCCC[C@H](C)Oc2ccc(NC(=O)C3CCCCC3)cc2C1=O | inactive
15 | CC(C)(C)c1ccc(-c2nc(-c3ccncc3)no2)cc1 | inactive
16 | C[C@H](CO)N1C[C@H](C)[C@H](CN(C)C(=O)Nc2cccc(F)c2)OCCCC[C@H](C)Oc2ccc(NC(=O)C3CCCCC3)cc2C1=O | inactive
17 | C[C@H](CO)N1C[C@H](C)[C@H](CN(C)C(=O)Nc2cccc3ccccc23)OCCCC[C@H](C)Oc2ccc(NC(=O)CCC(F)(F)F)cc2C1=O | inactive
18 | C[C@@H]1CCCCO[C@@H](CN(C)C(=O)Nc2cccc3ccccc23)[C@H](C)CN([C@H](C)CO)C(=O)c2cc(NC(=O)C3CCCCC3)ccc2O1 | inactive
19 | C[C@H](CO)N1C[C@H](C)[C@H](CN(C)C(=O)Nc2ccccc2)OCCCC[C@H](C)Oc2ccc(NC(=O)CCC(F)(F)F)cc2C1=O | inactive
20 | C[C@H]1CCCCO[C@@H](CN(C)S(=O)(=O)c2ccc(Cl)cc2)[C@@H](C)CN([C@@H](C)CO)C(=O)c2cc(NC(=O)NC3CCCCC3)ccc2O1 | inactive
21 | C[C@H](CO)N1C[C@H](C)[C@H](CN(C)C(=O)Nc2ccc(F)cc2)OCCCC[C@H](C)Oc2ccc(NC(=O)C3CCOCC3)cc2C1=O | inactive
22 | C[C@H](CO)N1C[C@H](C)[C@H](CN(C)C(=O)Nc2ccccc2)OCCCC[C@H](C)Oc2ccc(NC(=O)NC3CCCCC3)cc2C1=O | inactive
23 | C[C@H](CO)N1C[C@H](C)[C@H](CN(C)C(=O)Nc2ccc(F)cc2)OCCCC[C@H](C)Oc2ccc(NC(=O)C3CC3)cc2C1=O | inactive
24 | C[C@H]1CCCCO[C@@H](CN(C)C(=O)Nc2ccc(F)cc2)[C@@H](C)CN([C@@H](C)CO)C(=O)c2cc(NC(=O)C3CCCCC3)ccc2O1 | inactive
25 | CC(=O)Nc1ccc2c(c1)C(=O)N([C@H](C)CO)C[C@H](C)[C@H](CN(C)C(=O)Nc1ccc(F)cc1)OCCCC[C@H](C)O2 | inactive
26 | C[C@H](CO)N1C[C@H](C)[C@H](CN(C)C(=O)Nc2ccc3c(c2)OCO3)OCCCC[C@H](C)Oc2ccc(NC(=O)C3CCCCC3)cc2C1=O | inactive
